About 83,000 compounds went through this panel and 20% of them were active in at least one assay; those are over-represented in the sample as a whole.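 Growth was measured after 48 h exposure to one concentration of compound in 96-well plates. Values under 10 count as active.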 Active and inactive are the calls of the source.
Assays:
Assay in all cases: NCI-60 one-dose screen, 48 h (100 = growth as untreated, 0 = no growth, -100 = all killed)
NCI-H23 lung = details: 10 µM unless noted
NCI-H226 lung = details: 10 µM unless noted
NCI-H322M lung = details: 10 µM unless noted
NCI-H460 lung = details: 10 µM unless noted
HOP-92 NSCLC = details: 10 µM
NCI-H522 lung = details: 10 µM
A549/ATCC NSCLC = details: 10 µM unless noted
786-0 renal = details: 10 µM unless noted
COLO 205 colon = details: 10 µM unless noted
DU-145 prostate = details: 10 µM unless noted
K-562 leukemia = details: 10 µM unless noted
MALME-3M melanoma = details: 10 µM unless noted
MDA-MB-231 breast = details: 10 µM unless noted
RXF 393 renal = details: 10 µM unless noted
SF-268 CNS = details: 10 µM unless noted
SF-295 CNS = details: 10 µM unless noted
SF-539 CNS = details: 10 µM unless noted
UACC-257 melanoma = details: 10 µM unless noted
M14 melanoma = details: 10 µM unless noted

Measured: growth

CC(O)C(N)=O (stereo unspecified)
inactive: NCI-H23 lung 95.6% | NCI-H226 lung 102% | NCI-H322M lung 108% | NCI-H460 lung 105% | HOP-92 NSCLC 101% | NCI-H522 lung 102% | A549/ATCC NSCLC 109% | 786-0 renal 98.8% | COLO 205 colon 104% | DU-145 prostate 109% | K-562 leukemia 101% | MALME-3M melanoma 105% | MDA-MB-231 breast 114% | RXF 393 renal 107% | SF-268 CNS 103% | SF-295 CNS 95% | SF-539 CNS 94.7% | UACC-257 melanoma 112% | M14 melanoma 97.9%

CC(=O)Nc1nc(C)c(C(=O)N/N=C/N2CCOCC2)s1
inactive: NCI-H23 lung 106% | NCI-H226 lung 99.8% | NCI-H322M lung 115% | NCI-H460 lung 113% | HOP-92 NSCLC 48.4% | NCI-H522 lung 25.3% | A549/ATCC NSCLC 111% | 786-0 renal 77.1% | COLO 205 colon 127% | DU-145 prostate 109% | K-562 leukemia 174% | MALME-3M melanoma 114% | MDA-MB-231 breast 109% | RXF 393 renal 119% | SF-268 CNS 103% | SF-295 CNS 110% | SF-539 CNS 105% | UACC-257 melanoma 118% | M14 melanoma 113%

COC1(OC)N=C(N)C2(C#N)C3(C(=O)Nc4ccccc43)C12C#N (stereo unspecified)
active: MALME-3M melanoma -3.2%
inactive: NCI-H23 lung 81.6% | NCI-H226 lung 62.5% | NCI-H322M lung 105% | NCI-H460 lung 104% | HOP-92 NSCLC 73% | NCI-H522 lung 80.7% | A549/ATCC NSCLC 104% | 786-0 renal 94.3% | COLO 205 colon 116% | DU-145 prostate 68.2% | K-562 leukemia 85.3% | MDA-MB-231 breast 73.6% | RXF 393 renal 61% | SF-268 CNS 105% | SF-295 CNS 96.4% | SF-539 CNS 61.2% | UACC-257 melanoma 100%

CCCCCCCCC/C(=N\NC(=O)c1ccncc1)c1ccc(O)c(O)c1O
inactive: NCI-H23 lung 21.8% | NCI-H226 lung 34.4% | NCI-H322M lung 36.1% | HOP-92 NSCLC 46.6% | NCI-H522 lung 36% | A549/ATCC NSCLC 13.5% | 786-0 renal 11.1% | COLO 205 colon 27.6% | DU-145 prostate 27.8% | K-562 leukemia 15.1% | MALME-3M melanoma 35.4% | MDA-MB-231 breast 47.9% | RXF 393 renal 19.2% | SF-268 CNS 17.6% | SF-295 CNS 16.3%
active: NCI-H460 lung 4.14% | SF-539 CNS 7.62% | UACC-257 melanoma 8.98%

CC1(C)CC(=O)C2=C(C1)Oc1nc(N)c(C#N)c(N)c1C2c1ccc(F)cc1 (stereo unspecified)
inactive: NCI-H23 lung 133% | NCI-H226 lung 106% | NCI-H322M lung 123% | NCI-H460 lung 117% | HOP-92 NSCLC 76.4% | NCI-H522 lung 146% | A549/ATCC NSCLC 110% | 786-0 renal 94.2% | COLO 205 colon 127% | DU-145 prostate 95.7% | K-562 leukemia 85.9% | MALME-3M melanoma 117% | MDA-MB-231 breast 88.7% | SF-268 CNS 117% | SF-295 CNS 110% | SF-539 CNS 86.9% | UACC-257 melanoma 94.8%
active: RXF 393 renal -1.27%

CCCC(=O)NNc1[nH]c(-c2ccc(OC)cc2)cc1C(=O)OCC
inactive: NCI-H23 lung 95.4% | NCI-H226 lung 104% | NCI-H322M lung 35.2% | NCI-H460 lung 120% | HOP-92 NSCLC 72.9% | NCI-H522 lung 91.1% | A549/ATCC NSCLC 110% | 786-0 renal 96.6% | DU-145 prostate 104% | K-562 leukemia 49.1% | MALME-3M melanoma 52% | MDA-MB-231 breast 87.4% | RXF 393 renal 107% | SF-268 CNS 118% | SF-295 CNS 93.7% | SF-539 CNS 92.7% | UACC-257 melanoma 105%
active: COLO 205 colon 1.42%

O=C(NCCNCCO)c1cc([N+](=O)[O-])cc([N+](=O)[O-])c1O
inactive: NCI-H23 lung 103% | NCI-H226 lung 97.7% | NCI-H322M lung 103% | NCI-H460 lung 104% | HOP-92 NSCLC 93.9% | NCI-H522 lung 91.9% | A549/ATCC NSCLC 100% | 786-0 renal 104% | COLO 205 colon 110% | DU-145 prostate 99.3% | K-562 leukemia 102% | MALME-3M melanoma 107% | MDA-MB-231 breast 109% | RXF 393 renal 109% | SF-268 CNS 102% | SF-295 CNS 101% | SF-539 CNS 106% | UACC-257 melanoma 103% | M14 melanoma 102%

CCOC(=O)CCCCCCCCC(=O)OCC
inactive: NCI-H23 lung 96.3% | NCI-H226 lung 103% | NCI-H322M lung 97.6% | NCI-H460 lung 108% | HOP-92 NSCLC 98.6% | NCI-H522 lung 105% | A549/ATCC NSCLC 107% | 786-0 renal 106% | COLO 205 colon 108% | DU-145 prostate 108% | K-562 leukemia 101% | MALME-3M melanoma 94.4% | MDA-MB-231 breast 111% | RXF 393 renal 112% | SF-268 CNS 97.3% | SF-295 CNS 103% | SF-539 CNS 112% | UACC-257 melanoma 101% | M14 melanoma 114%

CCCC(CCC)Oc1ccc(CCCC2=C(O)c3ccccc3C(=O)C2=O)cc1
inactive: NCI-H23 lung 26.9% | NCI-H226 lung 32.6% | HOP-92 NSCLC 28.1% | NCI-H522 lung 30.2% | A549/ATCC NSCLC 32.1% | 786-0 renal 42.2% | COLO 205 colon 43.9% | DU-145 prostate 33.4% | K-562 leukemia 23% | MALME-3M melanoma 57% | MDA-MB-231 breast 54.6% | RXF 393 renal 58.7% | SF-268 CNS 45.3% | SF-295 CNS 28.2% | SF-539 CNS 23.1% | UACC-257 melanoma 40.5%
active: NCI-H322M lung -1.08% | NCI-H460 lung 9.9%

— PubChem BioAssay (NCI)
